The values below come from PubChem BioAssay.

Records with an inconclusive call do not appear. Activity calls are given as the source filed them.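 Rule for the calls, unless noted: active = growth inhibition above 25% in both replicates, a cutoff set 3 SD above the mean; inconclusive = above 25% in only one replicate; inactive = the rest.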

For assay [1], the target named is Pantothenate synthetase (Mycobacterium tuberculosis (strain ATCC 25618 / H37Rv)) (UniProt P9WIL5). The assay can be described thus: Recombinant Mtb pantothenate synthetase (PanC) inhibitors, coupled enzyme, confirmatory (AID 375; call rule not given here;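 note: 0% = full reaction with vehicle and 100% = no enzyme background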). Particulars: coupled enzyme assay; at 10 µM, stronger effect = higher value.
Assay [2] in a line: reducers of endogenous Her2 protein level, primary screen, SKBR3 breast tumor cells, AlphaScreen, ATP viability (AID 461;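 active = Her2 level under about 52% in both replicate screens, with viability over 70% of control, limit read from the data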;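 for Her2 level: lower value means less Her2 protein in the cells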;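 for viability: percent of carrier control wells set as 100% viability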). Particulars: 18-24 h, measured here: SKBR3 viability, ATP luminescence, at 10 µM. A general note: Bead proximity is the source of the signal in Alpha formats.
The target in assay [3] is Receptor tyrosine-protein kinase erbB-2 (Homo sapiens) (UniProt P04626). The assay is described as above. To be noted: 18-24 h, at 10 µM, stronger effect = lower value.
Assay [4] can be described thus: SK-BR-3 cell growth inhibitors, pilot screen, 24 h, human (AID 572;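 active = viability at or below 10% of carrier control in both of two separate runs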;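 note: compound exposure lasted between 18 and 24 h rather than exactly 24 h; 100% = carrier-treated control wells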). Particulars: SK-BR-3 viability, CellTiter-Glo luminescence, at 10 µM, stronger effect = lower value. A general note: In ATP-based viability assays light output follows the ATP content of the culture.
Assay [5] can be described thus: growth inhibitors of H69AR lung tumor, primary screen, human, duplicate replicates (AID 580;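 active = viability at or under a set limit in both replicates, limit being median viability minus 3 SD, cut at about 48% in these data, passing the limit was not always enough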;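 note: 100% = mean luminescence of untreated wells and 0% = no signal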). Particulars: H69AR lung tumor cells viability, ATP luminescence, 72 h; at 10 µM; stronger effect = lower value.
Assay [6] can be described thus: reversal of MRP1-mediated doxorubicin resistance, pilot screen, H69AR cells, doxorubicin co-treatment (AID 601;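 active = viability loss from added drug above about 55%, and viability with drug at most 40%, in both replicates, limit read from the data, passing the limit was not always enough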). To be noted: CellTiter-Glo, 72 h, at 10 µM; for differential viability (reversal): stronger effect = higher value.
The nature of assay [7]: 384-well plate pilot, post-Golgi transport modulator project, inhibition of yeast transport mutant growth (AID 636; in the data active = inhibition above about 31%). Particulars: absorbance 615 nm, about 18 h, stronger effect = higher value.
The nature of assay [8]: growth suppression of yeast trafficking mutant, preliminary HTS, modulators of trafficking downstream of Golgi apparatus project, 1536-format plate, OD 615 nm (AID 637; in the data active = inhibition above about 30%). To be noted: yeast transport mutant growth, absorbance 615 nm, 18 h; stronger effect = higher value.
Assay [9] is described as follows: OD615 S. cerevisiae growth inhibition, permissive medium, pilot counter-assay, permissive growth control for S. cerevisiae lifespan shortening project (AID 705). To be noted: OD615, 24 h, at 10 µM, stronger effect = higher value.
The nature of assay [10]: Restrictive medium S. cerevisiae growth inhibition, OD615, pilot screen of yeast lifespan reduction project, restrictive growth control (AID 706;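 active = growth inhibition above a set limit, 3 SD over mean compound inhibition, in both replicates, cut at about 43% in these data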;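 note: modified DeaD lifespan yeast strain shifted to restrictive glucose medium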). Particulars: OD615, 48 h, at 10 µM, stronger effect = higher value.
A short description of assay [11]: viability gain of MRP-1-high H69AR cells under doxorubicin, pilot screen, MRP-1 activator project, CellTiter-Glo, duplicate (AID 807;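 active = viability increase at or above a cutoff of the median across tested compounds plus 3 SD, cut at about 8.5% in these data, passing the limit was not always enough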;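 note: compound pretreatment 18-22 h then 72 h combined with doxorubicin; 0% = doxorubicin alone and 100% = vehicle without doxorubicin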). To be noted: H69AR viability with doxorubicin, CellTiter-Glo luminescence; at 10 µM; stronger effect = higher value.
A short description of assay [12]: growth suppression of beta-catenin knockout HCT116, pilot screen, human colon tumor cells (AID 823;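 active = cell viability at or below a set limit in both duplicate runs, the limit being the all-compound median minus 4 SD, cut at about 23% in these data, passing the limit was not always enough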;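 note: 0% = wells killed by 20 µM Hyamine and 100% = untreated DMSO cell wells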). Particulars: CellTiter-Glo, 60 h, at 10 µM, stronger effect = lower value.
A short description of assay [13]: growth suppression of PTEN-deleted HCT116, pilot screen, cell-based, HCT116 clonal line, CellTiter-Glo (AID 824;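 active = viability at or below 27.92% in each of two runs, the all-compound median minus 4 SD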;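 note: 0% = 20 µM Hyamine control and 100% = vehicle cell control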). To be noted: 60 h, at 10 µM, stronger effect = lower value.
Assay [14] can be described thus: inhibitors of the yeast RAM network, pilot screen, dse1pr::URA3 reporter, 5-FOA selection (AID 869;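 active = inhibition over a set limit, the all-compound mean plus 3 SD, in both replicate runs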;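 note: 0% = DMSO wells with no growth and 100% = 10 µM 1-NA-PP1 with full growth; RAM network block rescues cells from 5-FOA so hits raise OD615 growth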). Particulars: S. cerevisiae dse1pr::URA3 5-FOA growth, OD615, 2 d, at 10 µM, stronger effect = higher value.
The nature of assay [15]: RAM signaling pathway blockade in yeast – S. cerevisiae, Pdr1DBD-CYC8 efflux-inhibited sensitized strain, primary screen (AID 1298;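 active = RAM network inhibition above 8.4% in each of two replicates, 3 SD over the compound average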;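 note: 0% = DMSO untreated cells without growth and 100% = 10 µM 1-NA-PP1 full growth; higher means more yeast growth rescued from 5-FOA killing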). Particulars: S. cerevisiae cbk1-as DSE1-URA3 strain, 5-FOA growth OD615, 2 d; at 50 µM; stronger effect = higher value.
Assay [16] is described as follows: HUVEC growth inhibition – cell-based, human, primary screen (AID 575;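 active = viability at or below 30% in both replicate assays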;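 note: 100% = median of untreated cell wells with 0.1% DMSO on each plate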). Particulars: HUVEC proliferation, CellTiter-Glo luminescence, 72 h; at 10 µM; stronger effect = lower value.
The mark [17] stands for this setting: H69AR cells + 2 uM doxorubicin, measured here: viability with 2 uM doxorubicin, stronger effect = lower value.
Where [18] appears, read: H69AR cells, compound alone cytotoxicity.

Chain of Pantothenate synthetase (Mycobacterium tuberculosis (strain ATCC 25618 / H37Rv)) (P9WIL5 whole entry, looked up): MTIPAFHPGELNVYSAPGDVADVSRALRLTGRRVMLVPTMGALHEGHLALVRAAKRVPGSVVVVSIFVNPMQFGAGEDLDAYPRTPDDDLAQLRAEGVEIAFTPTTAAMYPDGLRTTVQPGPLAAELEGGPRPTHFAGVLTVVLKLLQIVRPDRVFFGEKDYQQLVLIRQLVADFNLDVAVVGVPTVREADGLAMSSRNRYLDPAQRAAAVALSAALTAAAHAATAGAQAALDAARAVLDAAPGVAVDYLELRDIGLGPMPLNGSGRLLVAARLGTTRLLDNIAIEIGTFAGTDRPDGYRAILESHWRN
Chain of Receptor tyrosine-protein kinase erbB-2 (Homo sapiens) (P04626 whole entry, looked up): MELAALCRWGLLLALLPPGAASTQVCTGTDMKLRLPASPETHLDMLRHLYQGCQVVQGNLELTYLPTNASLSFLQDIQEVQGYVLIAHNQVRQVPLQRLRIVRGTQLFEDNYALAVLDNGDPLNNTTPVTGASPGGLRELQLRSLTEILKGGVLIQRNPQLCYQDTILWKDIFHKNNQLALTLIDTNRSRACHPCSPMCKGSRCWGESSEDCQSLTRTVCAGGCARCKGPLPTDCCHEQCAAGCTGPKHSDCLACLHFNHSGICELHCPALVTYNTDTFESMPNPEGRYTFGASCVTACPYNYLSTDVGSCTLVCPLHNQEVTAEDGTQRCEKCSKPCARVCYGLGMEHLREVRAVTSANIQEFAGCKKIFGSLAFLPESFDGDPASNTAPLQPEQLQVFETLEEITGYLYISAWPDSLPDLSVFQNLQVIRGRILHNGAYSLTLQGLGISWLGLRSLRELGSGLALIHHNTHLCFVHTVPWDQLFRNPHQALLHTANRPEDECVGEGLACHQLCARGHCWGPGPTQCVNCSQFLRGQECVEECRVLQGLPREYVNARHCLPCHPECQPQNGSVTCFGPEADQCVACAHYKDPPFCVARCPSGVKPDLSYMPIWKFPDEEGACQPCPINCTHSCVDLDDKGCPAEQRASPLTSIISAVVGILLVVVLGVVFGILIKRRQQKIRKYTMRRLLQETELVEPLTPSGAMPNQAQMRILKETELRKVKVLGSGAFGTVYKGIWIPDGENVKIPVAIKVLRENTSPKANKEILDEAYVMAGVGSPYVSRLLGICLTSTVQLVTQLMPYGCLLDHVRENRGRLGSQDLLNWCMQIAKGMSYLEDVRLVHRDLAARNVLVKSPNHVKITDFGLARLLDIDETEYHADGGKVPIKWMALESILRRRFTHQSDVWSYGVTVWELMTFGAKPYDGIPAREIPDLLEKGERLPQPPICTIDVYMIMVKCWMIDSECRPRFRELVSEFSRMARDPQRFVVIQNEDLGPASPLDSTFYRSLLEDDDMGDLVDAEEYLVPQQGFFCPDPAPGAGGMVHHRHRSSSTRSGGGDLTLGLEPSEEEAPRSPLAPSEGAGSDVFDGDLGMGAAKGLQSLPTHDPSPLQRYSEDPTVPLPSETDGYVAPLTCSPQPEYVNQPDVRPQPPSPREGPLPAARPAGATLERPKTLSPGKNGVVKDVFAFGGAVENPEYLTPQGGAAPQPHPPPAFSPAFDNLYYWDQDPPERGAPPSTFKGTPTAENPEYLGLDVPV

Take `C[C@H]1CCCC(=O)CCC/C=C/c2cc(O)cc(O)c2C(=O)O1`: the inhibition is 0% (inactive) in [1], -3.47% (inactive) in assay [7], 1.15% (inactive) in assay [8] and 2.21% (inactive) in [14]. The viability in [2] was 98.5%; in [4], 98.5% (inactive); in assay [5] it was 38.4% (active); in assay [6] (setting [17]), 95.8%; in [6] (setting [18]) it was 38.4%; in assay [12], 65.3% (inactive). Moreover, the viability in [13] was 66.5% (inactive). In [3], the Her2 level was 16% (active). In addition, the differential viability (reversal) in [6] (H69AR cells + 2 uM doxorubicin) is -57.4% (inactive). The values for the growth inhibition in [9] and in [10] were -12.9% (inactive) and -14.8% (inactive), respectively. In assay [11], the viability increase was -6.31% (inactive). In assay [15], the RAM network inhibition is 4.86% (inactive).

Consider `COC(=NC1CCCC1)C(O)c1c[nH]c2ccccc12` (stereo not given), for which the inhibition in assay [1] is 0% (inactive); in assay [7] it was -0.82% (inactive); in [8], -4.44% (inactive); in [14] it was 0.825% (inactive). Further, the viability was 101% in assay [2]; 101% (inactive) in assay [4]; 102% (inactive) in [16]; 108% (inactive) in assay [5]; 106% in assay [6] (setting [17]); 108% in assay [6] (setting [18]). Besides, the viability in assay [13] is 81.2% (inactive). The Her2 level in assay [3] was 103% (inactive). In addition, in assay [6] (H69AR cells + 2 uM doxorubicin), the differential viability (reversal) is 1.98% (inactive). Besides, the results for the growth inhibition in assay [9] and in assay [10] were -12.2% (inactive) and -12.5% (inactive), respectively. Further, the viability increase in [11] is -4.16% (inactive). Besides, the RAM network inhibition in [15] was 0.62% (inactive).

Take `O=C(c1ccccc1)c1cn(CC(=O)N2CCCC2)c2ccccc12`: the values for the growth inhibition in assay [9] and in assay [10] were -15.1% (inactive) and -16.4% (inactive), respectively. In assay [11], the viability increase is -1.14% (inactive). In addition, the viability in assay [12] is 102% (inactive); in assay [13], 92% (inactive). In [14], the inhibition was 3.23% (inactive). In assay [15], the RAM network inhibition is 4.67% (inactive).

Turning to `Cc1ccc(CC2C(=O)N(C)C(=O)N(C)C2=O)s1`, the inhibition in [1] was 0% (inactive); in [7], -3.77% (inactive); in assay [8], -1.67% (inactive); in assay [14], -0.01% (inactive). Besides, the viability in assay [2] is 106%; in assay [4], 106% (inactive); in [16], 82.8% (inactive); in assay [5] it was 95.4% (inactive); in assay [6] (setting [17]) it was 88.3%; in assay [6] (setting [18]), 95.4%. Moreover, the figures for the viability in assay [12] and in [13] were 100% (inactive) and 99.6% (inactive), respectively. The Her2 level in assay [3] was 119% (inactive). Further, the differential viability (reversal) in assay [6] (H69AR cells + 2 uM doxorubicin) was 7.06% (inactive). Besides, the growth inhibition in [9] was -2.9% (inactive); in [10], 3.58% (inactive). For the same molecule, the viability increase in assay [11] is 0.21% (inactive). Also, the RAM network inhibition in assay [15] was 4.4% (inactive).

As for `CC1(C)Cc2c(sc3c2C(=O)NC(c2cccnc2)N3)CO1` (stereo not given), the inhibition in assay [1] is 7% (inactive); in assay [7], -3.47% (inactive); in [8], 1.48% (inactive); in [14], 1.58% (inactive). Besides, the viability in [2] is 113%; in assay [4], 113% (inactive); in assay [16], 102% (inactive); in assay [5] it was 98.5% (inactive); in assay [6] (setting [17]) it was 85.7%; in assay [6] (setting [18]) it was 98.5%. Further, in assay [12], the viability is 107% (inactive). Besides, the Her2 level in [3] was 83.5% (inactive). The differential viability (reversal) in [6] (H69AR cells + 2 uM doxorubicin) was 12.8% (inactive). Moreover, the growth inhibition in assay [9] was -16.3% (inactive); in assay [10], 11.8% (inactive). Besides, in [11], the viability increase was -2.97% (inactive). Besides, the RAM network inhibition in assay [15] is 5.15% (inactive).

Take `O=c1cccc2n1CC1CC2CN(C(c2cccc(F)c2)c2sc3ncnn3c2O)C1` (stereo not given): the figures for the growth inhibition in assay [9] and in [10] were -2.99% (inactive) and -4.42% (inactive), respectively. Besides, in [11], the viability increase was -0.98% (inactive). The viability in assay [12] was 105% (inactive); in assay [13], 111% (inactive). Further, the inhibition in assay [14] is 2.02% (inactive). Moreover, the RAM network inhibition in [15] is -0.21% (inactive).

Take `COc1ccc(OC)c(N2C(=O)NC(=O)C(CCc3ccncc3)(CCc3ccncc3)C2=O)c1`: the inhibition in assay [1] is 0% (inactive); in assay [7] it was 0.79% (inactive); in assay [8], 11.3% (inactive); in assay [14] it was 2.2% (inactive). Further, the viability is 105% in assay [2]; 105% (inactive) in assay [4]; 91% (inactive) in [16]; 82.8% (inactive) in [5]; 91.7% in [6] (setting [17]); 82.8% in assay [6] (setting [18]). The viability in assay [12] was 94.8% (inactive); in assay [13] it was 94.2% (inactive). Moreover, the Her2 level in [3] was 112% (inactive). The differential viability (reversal) in [6] (H69AR cells + 2 uM doxorubicin) is -8.92% (inactive). The results for the growth inhibition in assay [9] and in assay [10] were -15.9% (inactive) and -9.8% (inactive), respectively. Besides, in assay [11], the viability increase was -1.85% (inactive). In addition, in assay [15], the RAM network inhibition was 0.12% (inactive).

On to `CCCCNC(=O)c1c(N)n(CCCOC)c2nc3ccccc3nc12`, for which the inhibition was 0% (inactive) in assay [1], 1.1% (inactive) in [7], 5.24% (inactive) in assay [8] and 0.37% (inactive) in assay [14]. The viability is 89% in assay [2]; 89% (inactive) in assay [4]; 71.8% (inactive) in [16]; 79.4% in assay [6] (setting [17]); 54% in assay [6] (setting [18]); 68.5% (inactive) in assay [12]. Further, in assay [13], the viability was 67.8% (inactive). The Her2 level in assay [3] was 82% (inactive). Further, the differential viability (reversal) in [6] (H69AR cells + 2 uM doxorubicin) is -25.4% (inactive). For the same molecule, the growth inhibition was 1.92% (inactive) in [9] and -1.88% (inactive) in assay [10]. Besides, the viability increase in [11] is -6.16% (inactive). Further, the RAM network inhibition in assay [15] is -3.2% (inactive).

In the case of `COc1ccc(N2C(=O)CC(N3CC=C(c4ccccc4)CC3)C2=O)cc1` (stereo not given), the growth inhibition was -17.8% (inactive) in assay [9] and -0.61% (inactive) in [10]. For the same molecule, the viability increase in [11] is 1.66% (inactive). In addition, the viability in assay [12] is 101% (inactive); in assay [13] it was 103% (inactive). For the same molecule, in assay [14], the inhibition was 0.145% (inactive). For the same molecule, the RAM network inhibition in [15] was 4.45% (inactive).

In the case of `O=C1OCCN1P(=O)(c1ccccc1)c1ccccc1`, the figures for the growth inhibition in [9] and in [10] were -6.19% (inactive) and 2.02% (inactive), respectively. The viability increase in [11] is -0.69% (inactive). Further, the viability was 98.4% (inactive) in assay [12] and 98% (inactive) in [13]. Also, the inhibition in [14] is 0.445% (inactive). Further, the RAM network inhibition in assay [15] was -1.04% (inactive).

Consider `O=P(OCC(F)(F)C(F)F)(N1CCCCC1)N1CCCCC1`, for which the inhibition in assay [1] is 3% (inactive); in [7], 2.67% (inactive); in [8], -7.9% (inactive); in assay [14] it was 0.595% (inactive). The viability is 104% in assay [2]; 104% (inactive) in assay [4]; 106% (inactive) in assay [16]; 117% (inactive) in assay [5]; 99.9% in assay [6] (setting [17]); 117% in [6] (setting [18]). For the same molecule, the viability in assay [12] was 89% (inactive); in assay [13], 95.5% (inactive). Further, the Her2 level in assay [3] was 108% (inactive). Also, in assay [6] (H69AR cells + 2 uM doxorubicin), the differential viability (reversal) is 17.1% (inactive). Moreover, the growth inhibition was -8.86% (inactive) in assay [9] and -5.09% (inactive) in assay [10]. Also, the viability increase in [11] was -0.61% (inactive). Besides, in assay [15], the RAM network inhibition is 3.2% (inactive).

In general, inhibition refers to the change of the read-out against control, counted positive when it falls. A word on the viability: it is a read-out of living cells in per cent, often relative to untreated cells.
